In PubChem BioAssay AID1259343 (VanderVen Lab, College of Veterinary Medicine, Cornell …, 2017):
The campaign covered roughly 6,200 compounds. About 2,900 (47%) were called active. Cut-off read from the data, not from the text of the source: active = inhibition above about 50%; inactive = the rest. So high a share suggests a set chosen from earlier hits. The list shows a part of the results.

Experiment: Mycobacterium tuberculosis growth inhibition, primary screen (AID 1259343)
Conditions: inhibition: at 10 µM, active compounds read high; outcome: 10 uM
With CCCc1cc(=O)[nH]c(-n2nc(C)cc2NC(=O)/C=C/c2cc(OC)c(OC)c(OC)c2)n1 the inhibition was 99.8% (active). In the case of C=CCc1ccccc1OCCn1cnc2ccccc21, the inhibition was 57% (active). In the case of N#Cc1ccc(S(=O)(=O)N2CCC(Cc3ccc(F)cc3)CC2)cc1, the inhibition was 60.9% (active). For Clc1cccc(CSc2nnc(-c3ccc4c(c3)OCO4)o2)c1, the inhibition was 41.6% (inactive). For Cc1ccn2c(=O)nc(SCc3cccc(Cl)c3)nc2c1, the inhibition was 86.3% (active). With Clc1ccc(CNCc2cn[nH]c2-c2ccc(-c3ccccc3)cc2)s1 the inhibition was 74.1% (active). With O=C(CCc1nnc(CCc2c[nH]c3ccccc23)o1)N1CCC(c2ccccc2Cl)C1 (configuration not stated) the inhibition was 33.4% (inactive). In the case of COc1ccccc1N1C(=O)CC(SC(N)=N/N=C(C)\C=C\c2ccc(N(C)C)cc2)C1=O (configuration not stated), the inhibition was -2.66% (inactive). For O=C(O)c1cc(-c2ccccc2Cl)nc2cc(-c3ccccc3)nn12, the inhibition was 96.6% (active). For COC(=O)c1cnc(Nc2nc(C(N)c3ccccc3Cl)cs2)nc1C(F)(F)F (configuration not stated), the inhibition was 94% (active). For Nc1nc(-c2ccc(F)cc2)cs1, the inhibition was 90.4% (active). For Cc1ccc2ncn(Cc3nc(-c4ccc(C)c(F)c4)no3)c(=O)c2c1, the inhibition was -6.02% (inactive). In the case of O=S(=O)(/C=C/c1ccccc1)NC12CC3CC(CC(C3)C1)C2, the inhibition was -12.7% (inactive). With Cc1cc(Oc2ccc(C(=O)O)cn2)ccc1C(C)C the inhibition was 59.3% (active). In the case of COc1ccc(-c2noc(Cn3ccc4cccnc43)n2)cc1, the inhibition was 81.3% (active). In the case of CC(NS(=O)(=O)c1ccccc1C#N)c1ccc(-n2ccnc2)cc1 (configuration not stated), the inhibition was -48.9% (inactive). In the case of S=C(Nc1ccccn1)NC1CC2CCC1C2 (configuration not stated), the inhibition was 97.7% (active). For CCCc1cc(=O)[nH]c(-n2nc(C)cc2NC(=O)c2cccc(OC)c2)n1, the inhibition was 99.8% (active). In the case of COc1ccc(Br)cc1S(=O)(=O)Oc1ccc2ccccc2c1, the inhibition was 95.9% (active). For O=C(c1csc(-c2cccnc2)n1)N1CCOC(c2ccc(Cl)cc2)C1 (configuration not stated), the inhibition was 61% (active). In the case of O=[N+]([O-])c1ccc(C=NNc2ccc(Cl)c(Cl)c2)o1, the inhibition was 93.2% (active). In the case of O=C(COc1ccccc1F)Nc1ccc2c(c1)OC(F)(F)O2, the inhibition was 21.4% (inactive). In the case of Fc1ccccc1-c1nnn(Cc2ccc3c(c2)OCO3)n1, the inhibition was 48.7% (inactive). With COc1ccc2c(c1)OCC(C(=O)C(C#N)c1nc3ccccc3o1)C2 (configuration not stated) the inhibition was 99.3% (active). With CC(Oc1ccc(Cl)cc1Cl)c1nc(-c2ccncc2)no1 (configuration not stated) the inhibition was 43.3% (inactive). For O=C(O)CC1(CC(=O)Nc2cc(C(F)(F)F)cc(C(F)(F)F)c2)CCCCC1, the inhibition was 88.4% (active). With Cc1cc(C)cc(NC(=O)CSc2nc(=O)n3ccc(C)cc3n2)c1 the inhibition was -10.5% (inactive). For CC(C)c1cccc(OCCOc2cccc3cccnc23)c1, the inhibition was 58.4% (active). In the case of CCCCc1ccc(-c2csc(NC(=O)C3(C)CCOCC3)n2)cc1, the inhibition was 43.9% (inactive). In the case of O=C(C=Cc1ccco1)NC1CCCC1, the inhibition was 25.8% (inactive). For O=C(NNC(=O)c1cc(-c2ccccc2)no1)c1ccco1, the inhibition was 96% (active). For O=C(Cc1ccc(C(F)(F)F)cc1)Nc1ncccc1O, the inhibition was 82.2% (active). In the case of Cc1ccccc1OCC1=NN2C(=N)/C(=C/c3ccc(Br)o3)C(=O)N=C2S1, the inhibition was 51.2% (active). In the case of COc1ccc(NC(c2ccccn2)c2oc(CO)cc(=O)c2O)cc1 (configuration not stated), the inhibition was 84.2% (active). In the case of Cn1c(CNC(=O)Cc2c(Cl)cccc2Cl)n[nH]c1=S, the inhibition was 8.23% (inactive). With COC(=O)C(Nc1ccc(OC)cc1)(c1cc(OC)c(O)c(OC)c1)C(F)(F)F (configuration not stated) the inhibition was 84% (active). For Cc1ccc(-c2c(C)nn3c(NCC(C)C)cc(C)nc23)cc1, the inhibition was 47.5% (inactive). With CN1CC(C(=O)Nc2ccc3nc(C4CC4)oc3c2)CC1=O (configuration not stated) the inhibition was -6.81% (inactive). In the case of O=C1c2ccc([N+](=O)[O-])cc2C(=O)N1CNc1ccc2c(c1)oc1ccccc12, the inhibition was 86.3% (active). With CCC(C)n1nccc1NC(=O)c1n[nH]c2ccccc2c1=O (configuration not stated) the inhibition was 3.7% (inactive). For CCCc1nc(N2C[C@@H]3[C@H](C2)[C@H]2CC[C@@H]3O2)no1, the inhibition was -30.4% (inactive). In the case of NC(=N/N=C\c1ccc(Cl)cc1)N/N=C\c1ccc(Cl)cc1, the inhibition was 101% (active). In the case of Oc1ccc(F)cc1C1=NNC(c2ccc(Cl)cc2)C1 (configuration not stated), the inhibition was 60.6% (active). In the case of O=S(=O)(Nc1ccc(Br)cc1)c1ccc(F)cc1, the inhibition was 36.6% (inactive). For C=CCN=c1scc(-c2ccc(C)cc2)n1N=Cc1ccc(F)cc1, the inhibition was -4.92% (inactive). With O=S(=O)(c1ccc(Cl)cc1)N1CCCC2CCCCC21 (configuration not stated) the inhibition was 23.9% (inactive). For Cc1c(/C=C/c2ccc(Br)cc2F)n[nH]c(=O)c1C#N, the inhibition was 67% (active). In the case of O=C(O)c1cc2cc(Cl)ccc2[nH]1, the inhibition was 56.1% (active). In the case of O=C(NCCC1=CCCCC1)c1c(O)nc2sccn2c1=O, the inhibition was 83.9% (active). With CC1=CC(=O)c2c(O)cccc2C1=O the inhibition was 102% (active). In the case of OCC1(Cc2ccccc2Cl)CCN(CC#Cc2ccccc2)CC1, the inhibition was 83.9% (active). With CCCCc1oc2ccccc2c1C1NC(=O)c2ccccc2N1 (configuration not stated) the inhibition was 10.5% (inactive). With CN1CCN(C(c2ccc(Cl)cc2)c2cc(Cl)c3cccnc3c2O)CC1 (configuration not stated) the inhibition was 90.6% (active). For NC(=O)c1csc(C(=O)NC2CC2c2cccc(Cl)c2)c1 (configuration not stated), the inhibition was 27.2% (inactive). With CCCCCCNC(N)=S the inhibition was 72.8% (active). With Fc1ccc(C2C=C(c3cccs3)Nc3nnnn32)cc1 (configuration not stated) the inhibition was 51% (active). In the case of Cn1nnc2c(Nc3ccc(Nc4ccccc4)cc3)ncnc21, the inhibition was 9.73% (inactive). In the case of Nc1[nH]c(N=Nc2nc3c(s2)CCCC3)c2ccccc12, the inhibition was -27.1% (inactive). With O=C(c1cc(COc2cccc(C(F)(F)F)c2)on1)N1CCC(c2ccncc2)CC1 the inhibition was 64.9% (active). With CCCCCCOc1ccc(C=C2SC(=O)NC2=O)cc1 the inhibition was 84.7% (active). For O=C(NC1CCC(c2ccccc2)CC1)c1n[nH]c2ccccc12 (configuration not stated), the inhibition was 25.1% (inactive). In the case of CC(=O)O[C@H]1C[C@@H](OC(C)=O)C(C)(C)C2C[C@@H](OC(C)=O)[C@]3(C)C(CC[C@@]4(C)[C@H](c5ccoc5)C(=O)[C@H]5O[C@]543)[C@]21C (some centres not stated), the inhibition was 36.2% (inactive). With COc1ccc(NC(=O)C(C)CS(=O)(=O)c2ccc(Br)cc2)cc1F (configuration not stated) the inhibition was 61.1% (active). With Clc1cccc(CSc2ncnc3c2nnn3Cc2ccccc2)c1 the inhibition was -28% (inactive). For Cc1cccc(OCCNC(=O)c2c(NC(=O)C3CC3)sc(C)c2C)c1, the inhibition was 20.2% (inactive). For Cc1ccccc1CN1CCN2C(C(=O)Nc3ccc(-n4cccc4)cc3)=COC2=NC1=O, the inhibition was 88.2% (active). With CC(=O)c1cc(CN2CCCC(C(=O)Nc3ccc(-c4cscn4)cc3)C2)cs1 (configuration not stated) the inhibition was 70.9% (active). With S=c1[nH]nc(SCc2c(Cl)cccc2Cl)s1 the inhibition was 23.4% (inactive). In the case of Cc1cccc(C)c1-n1nnnc1SC(C)C(=O)NC(=O)NC1CCCCC1 (configuration not stated), the inhibition was 81.5% (active). For O=C(NCc1cccc(-c2ncc(-c3ccc(F)cc3)[nH]2)c1)c1cccs1, the inhibition was 22.9% (inactive). With O=C(COC(=O)c1ccco1)Nc1ccc2ccccc2c1 the inhibition was 39.6% (inactive). With N=C1c2ccccc2CN1c1ccc(OC(F)(F)C(F)F)cc1 the inhibition was 64.2% (active). With CC(C)(C)c1cc2nc(C(=O)O)cc(-c3ccccc3Cl)n2n1 the inhibition was 58.8% (active). In the case of Oc1ccc(CC2COCC(Cc3ccc(O)cc3)C2)cc1 (configuration not stated), the inhibition was 62.4% (active). For CCC1CCC(=NNC(=O)c2ccc(COc3ccccc3)cc2)CC1 (configuration not stated), the inhibition was 97.1% (active). With Fc1ccc(NC(=S)NC2CCCCC2)c(F)c1F the inhibition was 18.1% (inactive). In the case of Cc1noc(-c2ccc(C(=O)NCCC(C)C)cc2)n1, the inhibition was -1.14% (inactive). For CCCc1nc(C(=O)Nc2ccc(NC(=O)CC)c(Cl)c2)cs1, the inhibition was 54% (active). With COC(=O)N1CCc2onc(-c3ccc(-c4ccccc4)cc3)c2C1 the inhibition was 25.7% (inactive). With CN=c1scc(-c2ccccc2F)n1N=Cc1ccc(SC)cc1 the inhibition was -1.82% (inactive). For N#Cc1ccc(CON=Cc2ccccc2)cc1, the inhibition was 70.7% (active). For COc1cc(NC(=O)c2ccc(CN3CC=CC3)cc2)cc(OC)c1, the inhibition was 36.1% (inactive). With C=CCOc1ccc(S(=O)(=O)c2ccc(O)cc2)cc1 the inhibition was 24.3% (inactive). In the case of COC(=O)c1ccc(-c2noc(CN(C)Cc3cccc(-n4cccn4)c3)n2)cc1, the inhibition was 50.6% (active). In the case of COc1cc(NC(=O)c2ccc(N3CCC(C)=N3)cc2)cc(OC)c1, the inhibition was 71% (active). In the case of O=C(Nc1nc2c(s1)CCN(Cc1ccccc1)C2)c1cccc(F)c1, the inhibition was 21.5% (inactive). For COc1ccc(CN(C)C(=O)Nc2ccc(C)cc2)c(OC)c1, the inhibition was -33.2% (inactive). With CCC(=O)NCC1CN(c2ccc(OC)cc2)C(=O)O1 (configuration not stated) the inhibition was 83% (active). In the case of Cc1cc(C)c(C(O)c2ncc(-c3cccc4ccccc34)[nH]2)c(C)c1 (configuration not stated), the inhibition was 78.9% (active). With CCCC(C)NC(=O)c1cc(Cl)c[nH]1 (configuration not stated) the inhibition was 10.3% (inactive). In the case of OCc1cn(-c2ccccc2)nc1-c1cc2ccccc2o1, the inhibition was 74.7% (active). With Cc1cccc(OCc2ccc(C(N)=O)cc2)c1C the inhibition was 64.1% (active). For O=C(Cc1ccc(Br)cc1)NC1CCCC1, the inhibition was 82.1% (active). For Oc1ccc(C=Nn2c(-c3ccco3)csc2=Nc2ccc(F)cc2F)c(O)c1, the inhibition was 6.26% (inactive). For O=S(=O)(Nc1ccc(F)cc1F)c1ccccc1Cl, the inhibition was 82.3% (active). With Fc1ccc(Cl)cc1Oc1ccc2c(C3CC3)noc2n1 the inhibition was 61.4% (active). With Cc1ccc(F)cc1NC(=O)CN(C)Cc1ccccc1F the inhibition was 86.7% (active).
